Most compounds without a hit are left out; they make up all but 18% or so of the library.
DT40 TDP1 CPT = DT40-hTDP1 cell growth loss with CPT; chicken DT40 Tdp1-/-;hTDP1 cells + 20 nM CPT, ATP luminescence, 48 h; Potency, µM (top dose mostly 46.2 µM), for inactives: top-dose activity change, negative = growth inhibition, actives largely listed as inhibitors; 12% of 420,000 active; also: potency is read from the fitted curve at half-maximal effect; nearly all actives have a fitted effect of over 55% in size
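Chicken DT40 Tdp1-/- cells complemented with human TDP1, 400 cells/well, exposed to compounds plus 20 nM camptothecin for at least 48 h at 37 C; viability read as ATP content by CellTiter-Glo luminescence.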
TDP1 inh = blocks human tyrosyl-DNA phosphodiesterase 1; 0.28% of 350,000 active; Potency, µM (doses to about 130 µM), for inactives: top-dose activity change, negative = inhibition, usual class: inhibitors; recombinant TDP1, AlphaScreen DNA substrate cleavage; also: potency is read from the fitted curve at half-maximal effect; nearly all actives have a fitted effect of over 40% in size
Target sequence (Q9NUW8 whole entry, looked up): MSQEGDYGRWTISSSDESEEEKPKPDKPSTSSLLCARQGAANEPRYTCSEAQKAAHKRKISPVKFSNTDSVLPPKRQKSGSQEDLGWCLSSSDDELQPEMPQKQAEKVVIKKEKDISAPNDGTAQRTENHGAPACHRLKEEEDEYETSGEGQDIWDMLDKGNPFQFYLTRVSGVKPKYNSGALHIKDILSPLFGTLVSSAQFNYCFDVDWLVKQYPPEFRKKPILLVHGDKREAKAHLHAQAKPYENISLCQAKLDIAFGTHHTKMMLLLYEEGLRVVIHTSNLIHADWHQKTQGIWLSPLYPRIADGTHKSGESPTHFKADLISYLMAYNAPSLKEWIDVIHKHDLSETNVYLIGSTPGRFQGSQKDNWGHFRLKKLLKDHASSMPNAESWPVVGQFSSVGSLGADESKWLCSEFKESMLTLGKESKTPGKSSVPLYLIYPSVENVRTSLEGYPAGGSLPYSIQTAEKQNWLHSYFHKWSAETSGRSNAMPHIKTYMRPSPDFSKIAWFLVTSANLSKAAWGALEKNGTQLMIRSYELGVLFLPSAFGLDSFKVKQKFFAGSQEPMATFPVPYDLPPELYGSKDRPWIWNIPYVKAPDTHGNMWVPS
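AlphaScreen read-out: signal falls as enzyme removes the 3' tyrosine-FITC from a 5'-biotinylated DNA oligo (15 nM, 5 min, RT). Enzyme was E. coli-made recombinant Tdp1 at 1 nM, exposed to compound for 15 min beforehand; beads 10 ug/ml, 10 min.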
TDP1 cell noCPT = qHTS for Inhibitors of human tyrosyl-DNA phosphodiesterase 1 (TDP1): qHTS in cells in absence of CPT | 15% of 420,000 active | Potency, µM (top dose mostly 46.2 µM), for the others: top-dose activity change, negative = growth inhibition, actives largely listed as inhibitors | DT40 Tdp1-/- hTDP1 cells, no CPT, ATP luminescence, 48 h; also: potency is read from the fitted curve at half-maximal effect; nearly all actives have a fitted effect of over 55% in size
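DT40 Tdp1-/-;hTDP1 cells, no CPT (DMSO vehicle only), 400 cells/well; compounds pin-transferred; ≥48 hr, 37 °C; CellTiter-Glo 30 min RT dark, luminescence read.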
Six1-Eya2 blk = inhibitors of human Six1/Eya2 interaction; 0.56% of 360,000 active; AlphaScreen GST-Six1/His-Eya2 binding, biochemical; active compounds read low; activity change, % (test concentration not listed); in the data active = activity change below about -65%; inconclusive = mostly about -30% to -63%
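Six1/Eya2 binding was read as AlphaScreen signal after compounds were pinned into GST-Six1 plus His-tagged Eya2 (5X stock 250/500 nM) in pH 8.0 Tris/NaCl/TCEP buffer, beads added, then incubated 1 h, 37 C, dark.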
IL1B secr inh = inflammasome signaling inhibition, IL-1 beta readout; THP-1 LPS/ATP IL-1B secretion, AlphaLISA, 16 h; active compounds read low; activity change, % at 57.5 µM; 4.7% of 360,000 active; AID 743279; in the data active = activity change below about -50%; inconclusive = mostly about -30% to -49%
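THP-1 cells pretreated 1 hr with compounds (up to 57.5 uM final), then stimulated with LPS (250 ng/mL final) plus ATP (1.25 mM final); secreted IL-1B measured by AlphaLISA after 16 hr, decreased signal indicating inhibition.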
CtBP-E1A inh = blocks the CtBP interaction with E1A; 0.49% of 340,000 active; activity change, % (concentration not given with the values); AlphaScreen GST-E1A/His-CtBP binding, 1536-well; active compounds read low; in the data active = activity change below about -65%; inconclusive = mostly about -30% to -63%
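AlphaScreen with 125 nM GST-E1A and 125 nM His-CtBP (5X stocks) in Tris pH 8.0, 300 mM NaCl, BSA, Tween 20, TCEP. Compounds preincubated 2 h at 37 deg C, then glutathione donor/nickel acceptor beads added for 1 h at 37 deg C in dark.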
* marks the source's active call; other numbers are inactive results; ? = inconclusive; . = not tested or not shown; ! = a repeat was not active; [ ] = another dose, or the depositor's remark. Unless noted, calls follow the shape of the dose curve; as a rule, active = well fitted curve in the direction sought with a large enough effect; inconclusive = small, poorly fitted or top-dose-only effect, or another doubt; inactive = no such curve, though single readings can be large; an effect the other way counts as inactive or inconclusive. % is scaled to controls: 0 for no effect and ±100 for the full control effect.

SMILES	DT40 TDP1 CPT	TDP1 inh	TDP1 cell noCPT	Six1-Eya2 blk	IL1B secr inh	CtBP-E1A inh
Cc1nc(N2CCN(S(=O)(=O)c3ccccc3)CC2)c2c3c(sc2n1)CC(C)CC3 (stereo unspecified)	-23%	1%	?	-3	9	-3
NC(=O)N[C@H]1NC(=O)NC1=O	.	9%[21 µM]	.	.	.	.
CCCCOc1ccc(/C=C/C(=O)Nc2ccc([N+](=O)[O-])cc2C)cc1	?	-4%	?	-8	6	1
C[C@H](O)Cn1cnc2c1c(=O)n(C)c(=O)n2C	.	9%[21 µM]	.	.	.	.
Nc1nc(CN2CCC(Cc3ccccc3)CC2)nc(Nc2ccccc2)n1	18µM*	6%	23µM*	-6	?	-7
Cc1ccccc1Cn1cnc2c(nnn2Cc2ccc(F)cc2)c1=O	-25%	0%	-18%	3	15	4
CCOCCOC(=O)c1ccc(NC(=O)C2COc3ccccc3O2)cc1 (stereo unspecified)	-26%	-6%	-4%	-1	0	-1
CC1(c2ccc(Cl)cc2)NC(=O)N(CC(=O)N2CCc3ccccc32)C1=O (stereo unspecified)	26µM*	0%	?	-4	13	1
CC(/C=C/c1cccc([N+](=O)[O-])c1)=N/NC(=O)c1cccnc1	?	4%	?	-14	-14	3
CCCCCC/C=C/c1ccc(C2C3C=CCC(C)C3C(=O)N2Cc2ccccc2)c(F)c1 (stereo unspecified)	.	0%	.	.	.	.
COc1ccccc1N1CCN(C(=O)c2cccc(Oc3ccccc3)c2)CC1	-30%	2%	-15%	-4	22	1
CCNC(=O)Cc1ccc(Br)cc1	10%	6%	2%	8	0	11
CCC1=Nc2cc(C(=O)NCc3ccc(C)cc3)ccc2Sc2ccc(C)cc21	7.3µM*	3%	8.2µM*	.	.	.
C(=C\c1nnc2c3ccccc3ncn12)/c1ccccc1	5.2µM*	4%	4.6µM*	1	45	2
CC(C)c1ccc(C(=O)N(c2ccccn2)C(C)c2ccco2)cc1 (stereo unspecified)	?	3%	23µM*	-3	15	-4
O=C(NCc1ccccc1Cl)c1ccccc1CCc1ccccc1	?	2%	16µM*	-2	-15	.
COc1ccc(-c2cn(Cc3cccc(OC)c3)nn2)cc1	13µM*!	.	11µM*!	4	-16	8
Cc1ccc2[nH]c(=O)c(CNC(C)(C)C)cc2c1	-7%	-3%	-15%	2	-2	-1
CCCS(=O)(=O)NCCc1csc2nc(-c3ccc(C)cc3)nn12	?	0%	23µM*	.	.	.
COc1ccc(OC)c(CC2C(=O)Nc3ccc(Br)cc32)c1 (stereo unspecified)	10µM*	8%	7.3µM*	.	.	.
C=CCN(c1ccccc1Cl)S(=O)(=O)c1cccc(C(=O)OCC(=O)N(C)C2CCS(=O)(=O)C2)c1 (stereo unspecified)	1%	-2%	-13%	-1	0	-15
CCN1CCN(CCCNC(=O)c2ccc3c(c2)N(Cc2ccccc2)CCS3)CC1	23µM*	7%	?	-13	-27	-17
CCc1cc2c(cc3c(=O)n(CC(=O)NC(C)c4ccccc4)ncn32)s1 (stereo unspecified)	?	-2%	?	.	.	.
CSc1cccc(NC(=O)C2CCCN(c3ncnc4c3nc3n4CCCCC3)C2)c1 (stereo unspecified)	?	7%	15µM*	-2	7	2
Cc1nc2ccccn2c1-c1nnco1	7%	5%	-23%	-2	0	0
SMILES	DT40 TDP1 CPT	TDP1 inh	TDP1 cell noCPT	Six1-Eya2 blk	IL1B secr inh	CtBP-E1A inh
CCCN1CCN(CCCNC(=S)Nc2ccc3nc(N4CCN(CC)CC4)cc(C)c3c2)CC1	?	0%	?	-4	-13	3
C=CCn1c(-c2ccc(C)cc2)nc2ccccc21	15µM*	2%	21µM*	-5	-17	-9
Cn1c(Cc2nc(-c3cnccn3)no2)nnc1SCC(=O)Nc1ccccc1	0%	0%	-11%	-10	46	-15
COc1ccc(COC(=O)C2CCN(S(=O)(=O)c3cccs3)CC2)cc1	-3%	-10%	8%	0	9	8
CCCSc1cc(N2CCN(C)CC2)nc(-c2ccc(OC)cc2)n1	?	5%	?	-6	-57*	-20
CC(=O)Oc1cccc2c1C(=O)C1CC=CC(OC(C)=O)C1C2=O (stereo unspecified)	?	.	23µM*	?	-23	-4
Cc1ccc(NC(=O)CN(C)C(=O)c2cccc(S(=O)(=O)N3CCc4ccccc43)c2)cc1	21µM*	0%	16µM*	-6	-25	.
CCCc1cc(C(=O)NC2CCCCC2)no1	-19%	-7%	12%	4	-30	9
COc1ccc(NS(=O)(=O)c2cc(C)ccc2C)cc1	21µM*	-3%	16µM*	1	29	1
Cc1ccc(S(=O)(=O)N2[C@@H](Cc3ccccc3)CO[C@H]2CC(=O)c2ccccc2)cc1	-23%	.	-27%	10	-6	-22
Cc1ccc(CN2C(=O)c3ccccc3Sc3ccc(C(=O)N4CCOCC4)cc32)cc1	?	10%	?	.	.	.
Cc1cc(C)c2c(n1)nn1c(NCCCn3ccnc3)cc(C)nc21	.	3%	.	.	.	.
CCc1cc(=O)oc2cc(OCC(N)=O)c(Cl)cc12	1%	4%	-8%	4	-4	-5
COc1ccc(CC(=O)Nc2ccc(C)c(S(=O)(=O)N3CCCCCC3)c2)cc1	?	0%	?	-2	?	3
CCCCCCCCCCCC[N+](C)(C)Cc1ccccc1	1.5µM*	.	1.7µM*	.	.	.
C=CCN(CC=C)S(=O)(=O)c1ccc(NC(=S)NC(=O)c2ccco2)cc1	?	5%	18µM*	6	-21	-5
Cc1ccc(-c2ccc(/C=N/NC(=O)Cc3nnc(N)s3)o2)cc1Cl	?	.	-29%	4	0	-7
COc1ccccc1S(=O)(=O)Cc1ccc(C(=O)N2CCOCC2)o1	-2%	0%	-14%	3	3	-1
CC1(C)CC(=O)C=C(/C=C/c2ccccc2)C1	23µM*	0%	-16%	-13	-23	-12
COc1ccc(/C(C)=N/Nc2nc3ccccc3n3cnnc23)cc1OC	?	2%	21µM*	?	-5	?
CCN(CC)c1ccc(CN2CCC(C(=O)NCc3ccc(C)cc3)CC2)cc1	15µM*	-3%	15µM*	-22	-2	-9
Cc1ccc(O)c(Nc2c3ccccc3nc3ccccc23)c1	16µM*	.	?	?	-95*	-26

Bioassay records from PubChem BioAssay.
